Assay outcomes deposited in PubChem by National Center for Advancing Translational Sciences (NCATS).
ELG1 genotox – induces genotoxicity in HEK293T cells with luciferase-tagged ELG1 | Potency, µM (highest dose often 46 µM), for the others: top-dose activity change, positive = activation, actives largely listed as activators | HEK293T ELG1-luciferase reporter, luminescence, 16 h | actives 1.3% (n = 330,000); note: % of control where 0% means no effect; nearly all actives have a fitted effect of over 60% in size
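After overnight (16 hr) compound treatment at 37 °C, ELG1-luciferase HEK293T cells were lysed with ONE-Glo; luminescence quantified 30 min later at room temperature.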
SMN2 splice up – increases expression of the SMN2 splice variant. Potency, µM (titrated, usually from 46.1 µM), inactives show at the top dose activity change, positive = activation, usual class: activators. HEK293 SMN2-luciferase splicing reporter, luminescence, 30-36 h. AID 1458. actives 2.8% (n = 210,000); note: % of control where 0% means no effect; nearly all actives have a fitted effect of over 55% in size
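HEK293 cells carry an SMN2 minigene-luciferase reporter in which exon 7 inclusion puts luciferase in frame. Cells were seeded at 2000 cells/well, attached for 10-12 hours, then exposed to compounds for 30-36 hours at 37C before ONE-Glo luminescence.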
FLuc counter – firefly luciferase modulation, counter-screen for miR-21 project; Potency, µM (titrated, usually from 57.5 µM), inactives show top-dose activity change, negative = inhibition, hits mostly inhibitors; actives 6.9% (n = 360,000); P08659; purified FLuc, Km substrates, luminescence inhibition; AID 588342;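 note: plate controls were vehicle for no effect and reference inhibitor for full effect; nearly all actives have a fitted effect of over 55% in size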
Target sequence (P08659 whole entry, looked up): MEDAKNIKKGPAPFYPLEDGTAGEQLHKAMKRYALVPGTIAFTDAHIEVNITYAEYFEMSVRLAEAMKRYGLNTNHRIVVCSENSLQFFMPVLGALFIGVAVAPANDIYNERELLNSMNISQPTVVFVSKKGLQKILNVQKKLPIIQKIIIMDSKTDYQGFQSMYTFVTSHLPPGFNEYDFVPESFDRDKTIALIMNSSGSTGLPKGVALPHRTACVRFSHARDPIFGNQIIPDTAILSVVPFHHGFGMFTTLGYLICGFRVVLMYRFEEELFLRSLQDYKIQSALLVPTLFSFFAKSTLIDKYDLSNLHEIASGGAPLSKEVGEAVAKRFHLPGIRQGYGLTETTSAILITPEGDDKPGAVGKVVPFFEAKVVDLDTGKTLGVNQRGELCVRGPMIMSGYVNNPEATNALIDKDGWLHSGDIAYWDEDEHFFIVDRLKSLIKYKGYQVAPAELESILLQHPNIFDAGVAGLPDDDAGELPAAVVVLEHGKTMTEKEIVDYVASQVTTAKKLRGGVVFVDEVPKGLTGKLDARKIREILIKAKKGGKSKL
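Biochemical qHTS of compounds, final roughly 60 µM downward over six points, against 10 nM purified firefly luciferase using Km concentrations of substrates (10 uM D-luciferin, 10 uM ATP) in Tris acetate pH 7.5 buffer; luminescence output.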
NPC1 prom act – activates the NPC1 promoter. Huh7 NPC1 promoter luciferase reporter, 24 h. Potency, µM (series often up to 9.22 µM), for the others: at the top dose activation, most hits filed as activators. actives 2.4% (n = 320,000). AID 485313; note: % of control where 0% means no effect; nearly all actives have a fitted effect of over 60% in size
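Compounds in DMSO were transferred onto Huh7 NPC1-luciferase reporter cells pre-incubated 2 h; after 24 h at 37 °C, Amplite reagent was dispensed and luminescence recorded 10 min later.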
KinaseGlo FLuc – blocks Kinase-Glo luciferase, a counter-screen artifact; Q27757; Kinase-Glo luciferase, ATP luminescence, 8 min; Potency, µM (highest dose often 38.3 µM), without a hit: at the highest dose activity change, negative = inhibition, actives largely listed as inhibitors; actives 0.28% (n = 200,000); AID 1379; note: % is set by controls: 0 for no effect and ±100 for the full control effect; nearly all actives have a fitted effect of over 60% in size
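Substrate mix (final 50 mM imidazole pH 7.2, 50 mM KCl, 7 mM MgCl2, 10 uM ATP, 0.01% Tween 20, 0.05% BSA) plus pin-tool compound, then Kinase-Glo detection mix; 8 min ambient, luminescence read.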
Rab9 prom act – activates the Rab9 promoter; Huh7 Rab9 promoter-luciferase reporter, luminescence, 24 h; Potency, µM (highest dose often 9.22 µM), inactives show at the highest dose activation, negative = inhibition, actives largely listed as activators; actives 2.8% (n = 320,000); AID 485297; note: % of control where 0% means no effect; nearly all actives have a fitted effect of over 60% in size
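Huh7 reporter line, Rab9 promoter upstream of luciferase. Compound exposure 24 h at 37 °C in reduced-serum medium with 10% FBS. Read-out: luminescence.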
* hit, by the source's call; ? = inconclusive; · = not tested or not shown; [ ] = another dose, or the depositor's remark. A selection: hits, their analogues and other compounds. The true share with any hit is near 7.5%. Calls come from the whole dose curve; as a rule, active = well fitted curve in the direction sought with a large enough effect; inconclusive = small, poorly fitted or top-dose-only effect, or another doubt; inactive = no such curve, though single readings can be large; an effect the other way counts as inactive or inconclusive. Potency is the fitted concentration of half-maximal effect.

SMILES | ELG1 genotox | SMN2 splice up | FLuc counter | NPC1 prom act | KinaseGlo FLuc | Rab9 prom act
Fc1cc2[nH]c(=S)[nH]c2c(Br)c1N1CCSCC1 | 11% | · | 13µM* | 11% | · | 10%
O=C(O)CCCC[C@@H]1CCSS1 | · | 3% | · | 2%[46.1 µM] | 0% | -8%[46.1 µM]
O=C(NC1CCCC1)c1cc(-c2ccc(Cl)cc2Cl)on1 | 1.3µM* | · | 0.85µM* | 1µM* | · | 3.5µM*
CCOc1cc(-c2noc(-c3cccnc3)n2)ccc1OC | 6% | 7% | -14% | 0% | -1% | 3%
COc1ccc(-c2nnn(Cc3ccccc3F)n2)cc1 | ? | 16µM* | 11µM* | 3.5µM* | 0% | 3.2µM*
O=C(CSc1nc(=O)n2ccccc2n1)NCc1ccccc1Cl | 2% | · | 2% | -3% | · | -7%
COC(=O)c1cc(S(=O)(=O)NCc2ccc(Br)cc2)c[nH]1 | 1% | · | -2% | 1% | · | 0%
O=C(NCCc1csc(-c2ccccc2)n1)c1c(F)cccc1F | -14% | -66% | ? | 2% | 4% | -1%
COc1cccc(CSc2nc3ccncc3[nH]2)c1 | -18% | · | 13µM* | 1.6µM* | · | 2.8µM*
O=C(Nc1cccc(Cl)c1)c1cc(S(=O)(=O)N2CCOCC2)cs1 | -10% | · | 3% | -6% | · | 5%
C/C(=N\N=c1/sc2ccccc2n1C)c1ccccn1 | ? | ? | 17µM* | ? | -1% | ?
COc1cccc(CN2CCN(Cc3cccc4c3OCO4)CC2CCO)c1 (centres undefined) | ? | · | 2.4µM* | 0.4µM* | -5% | 0.089µM*
CCOCCn1cnc2sc(C(=O)Nc3nc(C)c(C(=O)OCC)s3)c(C)c2c1=O | 12% | -12% | 2.4µM* | -9% | -2% | 2%
Nc1c(C(=O)c2ccc(Cl)cc2)sc2nsc(SCCN3CCOCC3)c12 | -7% | · | -10% | 11% | · | -4%
FC(F)(F)c1cc(-c2cccc(Br)c2)nc2ncnn12 | · | 15% | -1% | · | · | ·
Cc1cccc(NC(=O)CN2C(=O)c3cccc4cccc2c34)c1C | · | -11% | 1% | · | · | ·
CC(C)CNC(=O)N1[C@H](c2cccs2)[C@@H](C)C(=O)[C@@H](C)[C@@H]1c1cccs1 | · | · | 2% | · | · | ·
NC(=O)c1c(/N=C/c2cccs2)sc2c1CCCC2 | 9% | · | 12µM* | 1.3µM* | · | ?
CCc1c(C)nc(N2CCN(c3ccc(OC)cc3)CC2)[nH]c1=O | 0% | · | 1% | -10% | · | -6%
CCCOc1ccc(CNC(=O)C2CCCN(c3nc4c(C)cc(C)cc4s3)C2)cc1 (centres undefined) | · | 3% | 0% | · | · | ·
Cc1ccc(S(=O)(=O)N/N=c2\sc3ccccc3n2C)cc1 | -2% | 21% | 2% | -1% | 0% | -3%
Cc1nc(-c2ccc(NC(=O)c3ccccc3C)cc2)cs1 | 13% | · | 3.4µM* | 1.4µM* | -15% | 1.6µM*
COc1cc(C)ccc1OCc1cc(C(=O)N(C)CCCN2CCOCC2)no1 | 18µM* | · | 12µM* | 2.8µM* | · | 2.5µM*
O=C(/C=C/c1ccco1)Nc1ccccc1N1CCOCC1 | -1% | 2% | -12% | -6% | -2% | 2%
Cc1cccc(NC(=O)N2CCN(Cc3ccccc3)CC2)c1 | 10% | 18% | 17µM* | 21% | -3% | 20%
SMILES | ELG1 genotox | SMN2 splice up | FLuc counter | NPC1 prom act | KinaseGlo FLuc | Rab9 prom act
CC1(C)Cc2nc3sc4c(=O)n(Cc5ccccc5)cnc4c3cc2CS1 | 2% | -40% | -7% | -1% | 3% | 14%
C=CCc1cccc2cc(C(=O)Nc3ccc(CC(=O)O)cc3)c(=O)oc12 | 6% | 9% | 8.5µM* | 12% | 2% | -2%
O=C(Nc1ccc(F)c(Cl)c1)Nc1c[nH]c(=O)[nH]c1=O | · | · | -4% | · | · | ·
CC(=O)c1cccc(Nc2nc(-c3cccc([N+](=O)[O-])c3)cs2)c1 | 1.5µM* | 11µM* | -4% | 5% | 5% | 21%
COc1cc(C2Nc3cc(Cl)c(S(N)(=O)=O)cc3S(=O)(=O)N2)cc(OC)c1OC (centres undefined) | 2% | -12% | 2% | -1% | 0% | -5%
COC(=O)[C@@]1(Cc2ccc(OC)cc2)[C@H]2c3cc(C(=O)N(C)C)n(CCN4CNCC4=O)c3C[C@H]2CN1C(=O)c1ccccc1 | · | -6% | · | · | -2% | ·
Cc1cc(C)n2nc(SCc3nnc(SCc4ccccc4C)s3)nc2n1 | -6% | -23% | ? | 0% | 0% | -2%
CC(C)C[C@@H](CC(=O)N[C@@H](CCCN)CC(=O)N[C@@H]1CCNC[C@H]1C(=O)N[C@H](CC(=O)N[C@@H](CCC(=O)O)CC(=O)O)Cc1ccccc1)NC(=O)[C@@H]1CNCC[C@H]1N | · | 2% | · | · | 1% | ·
CCNS(=O)(=O)c1ccc(CCC(=O)N2CCN(C(=O)OCC)CC2)cc1 | 1% | · | 0% | -1% | · | 1%
COCC(C)n1c(C)cc(C(=O)COC(=O)c2n[nH]c3ccccc23)c1C (centres undefined) | ? | -9% | 3µM* | 1µM* | -7% | 0.63µM*
Nc1ccc(C2=Nc3cccc4cccc(c34)N2)cc1 | -1% | · | 21µM* | 21% | ? | 9%
Cc1csc(NC(=O)c2ccc3ccccc3n2)n1 | ? | · | 1.1µM* | 0.5µM* | · | 1.1µM*
Cc1csc(NC(=O)c2ccc(C(=O)Nc3nc(C)cs3)cc2)n1 | 2% | · | -8% | 5% | · | 9%
CCOc1ccc(NC(=O)c2cnc(N3CCCCC3)c3ccccc23)cc1 | · | · | 11µM* | · | · | ·
Clc1ccc(OCCSc2ncccn2)cc1 | 8.2µM* | 25µM* | 6.7µM* | 2.5µM* | -3% | 3.5µM*
CC(C)(C)c1ccc(C(=O)NNC(=S)NCC2CCCO2)cc1 (centres undefined) | 0% | -28% | -12% | -1% | 3% | 0%
Cc1ccccc1OCCC(=O)NNC(=O)c1ccccc1F | 1% | · | · | · | · | ·
COc1ccc(OC)c2sc(N3CCN(C(=O)C(C)(C)C)CC3)nc12 | · | · | 13µM* | · | · | ·
CSc1ccc(/C=C/c2ccc3cccc(O)c3n2)cc1 | ? | 13µM* | 2.4µM* | 3.2µM* | -21% | 1.3µM*
Cc1cc(NC(=O)C(C)SCC(=O)OCc2ccc(Cl)cc2Cl)no1 (centres undefined) | 0% | · | -10% | -2% | · | 1%
Cc1cnc2c(c1SCC(=O)N(C)c1ccccc1)c(=O)n(C)c(=O)n2C | · | · | -1% | · | · | ·
CCCNC(=S)N1CC2(C)CN(C(=O)C(=O)OC)CC(C)(C1)C2=O | -12% | -34% | -4% | 1% | -2% | -6%
O=C1NN(c2cccc(Br)c2)C(=O)/C1=C/c1ccc(-c2cc([N+](=O)[O-])ccc2O)o1 | 0% | · | ? | 0% | · | -2%
CSCc1c(C(=O)Nc2ccc3c(c2)OCO3)oc2ccccc12 | 11% | · | 19µM* | -26% | · | 19%
